Each structure is given as a SMILES string. Results filed as inconclusive are left out. Where a call stands in place of a potency, no number is given. Where a structure was tested more than once in an assay, its records may differ in their call. Activity calls are given as the source filed them. Calls follow the shape of the dose curve; as a rule, active = well fitted cell-killing curve with a large enough effect in the repeat runs; inconclusive = weak or mixed curves, or effect the other way; inactive = no such curve, though single readings can be large or run the other way.
Potency is read from the fitted curve at half-maximal effect.

This assay can be described thus: qHTS assay to identify small molecule antagonists of the sonic hedgehog signaling (Shh) pathway - cell viability counter screen (AID 1259367). Also: nearly all actives have a fitted effect of over 55% in size. The conditions noted are these: NIH/3T3 Gli1-Luc viability, CellTiter-Fluor, 24 h; series mostly up to 92.4 µM. The source says: National Center for Advancing Translational Sciences [NCATS]
NIH Chemical Genomics Center [NCGC]
U.S. Environmental Protection Agency [EPA]
National Institutes of Environmental Health Sciences [NIEHS]
National Toxicology Program [NTP]
U.S. Food and Drug Administration [FDA]
The sonic hedgehog (Shh) pathway is essential for normal embryonic development. Dysregulation of the Shh pathway can cause severe developmental defects in organs. Therefore chemicals that interfere with the pathway are potential developmental toxicants. A cell line designated 3T3Gli1-Luc (DMB/OARSA/CFSAN/FDA, Laurel, MD), a NIH/3T3 derived clone containing stably integrated Gli1-Luc reporter is used to detect chemical interference of the Shh pathway, by changes in the expression of the firefly Luc gene under the control of the Gli1 transcriptional response element. This cell line was used to screen Tox21 libraries for identifying and prioritizing the potential developmental toxicants that interfere Shh pathway. Conditioned medium-stimulated mode was used to screen for chemicals inhibiting Shh signaling. The cytotoxicity of the compounds was tested in parallel by measuring the cell viability using CellTiter-Fluor assay system (Promega, Madison, WI) in the same wells.
Tox21 Assay Protocol Summary:
3T3 Gli1-Luc cells were dispensed at 2,000 per well in 5uL of culture medium into white solid bottom 1536-well plates (Greiner Bio-One, Monroe, NC) using a Multidrop Combi (Thermo Scientific, Waltham, MA) dispenser. The assay plates were incubated at 37 C and 5% CO2 for 4hr, and then 23nL of compounds dissolved in DMSO and positive control were transferred using a Pintool station (Wako, San Diego, CA). The compound transfer was followed by the addition of 1ul conditioned medium or assay buffer using two separate tips of Flying Reagent Dispenser (FRD, Aurora Discovery, San Diego, CA). The assay plates were incubated at 37C and 5% CO2 for 24hr. For viability read, after 23hr of compound treatment, 1uL of CellTiter-Fluor reagent (Promega Corporation, Madison, WI) was added to each well of the assay plates using Flying Reagent Dispenser (FRD, Aurora Discovery, San Diego, CA) and incubated the assay plates at 37C for 1hr. The fluorescence signal was quantified using a ViewLux plate reader (Perkin Elmer, Shelton, CT).
Background: In qHTS, concentration-response curves come from the screen itself.
Turning to `O=C1CCc2ccccc2O1`, the Potency entry was “inactive”.
To `O=S1(=O)CCCO1` belongs “inactive”; to `CCCN1C=CN(C)C1`, “inactive”.
In the case of `CC/C(=C(/CC)c1ccc(O)cc1)c1ccc(O)cc1` it was “inactive”.
In the case of `NCCOCCO` it was “inactive”; in that of `ClC/C=C/CCl`, “inactive”; in that of `O=Cc1ccccc1C=O`, 54.5 µM (active) and inactive.
With `NC[C@H](O)c1ccc(O)c(O)c1`, the Potency result was “inactive”.
To `C=C1C[C@H]2[C@@H]3C=C(C)C4=CC(=O)CC[C@]4(C)[C@H]3CC[C@]2(C)[C@@]1(OC(C)=O)C(C)=O` belongs “inactive”; to `CCCCCCC(C)O` (stereo not given), “inactive”; to `Cc1cccc(Nc2ccccc2C(=O)O)c1C`, “inactive”.
On to `CC(C)[C@@H]1CC[C@@H](C)CC1=O`, for which the Potency entry is “inactive”.
In the case of `NCCN` it was “inactive”; in that of `Nc1cc(Cl)c(N)c(Cl)c1`, “inactive”; in that of `C/C=C/C(=O)N(CC)c1ccccc1C`, “inactive”.
As to `c1ccc2ncccc2c1`, the Potency result is “inactive”.
On to `OCCNCCO`, for which the Potency result was “inactive”.
Consider `Brc1nc2ccccc2s1`, for which the Potency result was “inactive”.
In the case of `OC[C@@H](O)[C@@H](O[C@@H]1O[C@H](CO)[C@H](O)[C@H](O)[C@H]1O)[C@H](O)[C@@H](O)CO` it was “inactive”.
To `O=C(O)COCCN1CCN(C(c2ccccc2)c2ccc(Cl)cc2)CC1` (stereo not given) belongs “inactive”.
In the case of `CC/C=C\C/C=C\C/C=C\CCCCCCCC(=O)O` it was “inactive”; in that of `CCCCCC=O`, “inactive”; in that of `c1ccc2c(c1)[nH]c1ccccc12`, “inactive”.
As for `CCCCCCCCCCCCCO`, the Potency result was “inactive”.
To `CC1(C)O[C@@H]2C[C@H]3[C@@H]4C[C@H](F)C5=CC(=O)C=C[C@]5(C)[C@@]4(F)[C@@H](O)C[C@]3(C)[C@]2(C(=O)CO)O1` belongs “inactive”; to `CC(C)=CCO`, “inactive”.
To `O=C1OC2(c3ccccc31)c1cc(I)c(O)c(I)c1Oc1c2cc(I)c(O)c1I` belongs 15.5 µM (active) [middle of 4 runs].
In the case of `CN(C)CCCN1c2ccccc2Sc2ccc(Cl)cc21`, the Potency is 61.1 µM (active).
To `CCc1cccc2c3c([nH]c12)C(CC)(CC(=O)O)OCC3` (stereo not given) belongs “inactive”.
For the molecule `CC(=O)Nc1ccc2c(c1)Cc1cc(NC(C)=O)ccc1-2`, the Potency result is “inactive”.
To `COc1ccc(C(=O)c2ccccc2O)c(O)c1` belongs “inactive”.
To `CC(C)[N+](C)(CCOC(=O)C1c2ccccc2Oc2ccccc21)C(C)C` belongs “inactive”.
In the case of `Clc1ccc(Sc2cc(Cl)c(Cl)cc2Cl)cc1` it was “inactive”.
On to `Cc1ccc(N)c([N+](=O)[O-])c1`, for which the Potency result is “inactive”.
In the case of `Cc1ccc([N+](=O)[O-])c(C)c1` it was “inactive”; in that of `CN(Cc1cnc2nc(N)nc(N)c2n1)c1ccc(C(=O)N[C@@H](CCC(=O)O)C(=O)O)cc1`, “inactive”.
To `O=C(O)CCCC(=O)O` belongs “inactive”; to `CC(C)(Oc1ccc(Cl)cc1)C(=O)O`, “inactive”.
In the case of `Cc1ccc(S(=O)(=O)NCl)cc1` it was “inactive”; in that of `CC1=CC(C)(C)Nc2ccccc21`, “inactive”.

The record behind these values is PubChem BioAssay (Tox21).
